# Rab9 promoter act: qHTS Assay for Rab9 Promoter Activators | Huh7 Rab9 promoter-luciferase reporter, luminescence, 24 h | Potency, µM (highest dose often 9.22 µM), inactives show at the highest dose activation, negative = inhibition, actives largely listed as activators | hit rate 2.8% among 320,000; further: % of control where 0% means no effect; nearly all actives have a fitted effect of over 60% in size
#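 Promoter activation is measured as luciferase luminescence in Huh7 cells stably transfected with a Rab9 promoter–luciferase construct, following 24 h compound exposure at 37 °C and 10 min reagent incubation at ambient temperature.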
# KinaseGlo FLuc: Counterscreen for Luciferase (Kinase-Glo TM) Inhibition | Luciferin 4-monooxygenase (Photuris pensylvanica), Q27757 | Kinase-Glo luciferase, ATP luminescence, 8 min | Potency, µM (series often up to 38.3 µM), without a hit: top-dose activity change, negative = inhibition, actives largely listed as inhibitors | hit rate 0.28% among 200,000; further: on the % scale 0 is the no-effect control and ±100 the full control effect; nearly all actives have a fitted effect of over 60% in size
#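 Luminescence was the read-out, taken after 8-minute incubation at ambient temperature. Luciferase turned over luciferin with 10 uM ATP in imidazole pH 7.2 buffer containing KCl, MgCl2, Tween 20 and BSA.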
# NPC1 promoter act: qHTS Assay for NPC1 Promoter Activators. Huh7 NPC1 promoter luciferase reporter, 24 h. Potency, µM (doses to about 9.22 µM), for the others: at the highest dose activation, hits mostly activators. hit rate 2.4% among 320,000; further: % of control where 0% means no effect; nearly all actives have a fitted effect of over 60% in size
#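 Cells: Huh7 expressing luciferase under the NPC1 promoter, 1500/well. Seeded 2 h, compound added, incubated 24 h at 37 °C. Luciferase reagent, 10 min ambient, then luminescence.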
# ELG1 genotoxic: qHTS screen for small molecules that induce genotoxicity in human embryonic kidney (HEK293T) cells expressing luciferase-tagged ELG1; AID 504466, 2011; Potency, µM (top dose mostly 46 µM), without a hit: at the top dose activity change, positive = activation, usual class: activators; hit rate 1.3% among 330,000; HEK293T ELG1-luciferase reporter, luminescence, 16 h; further: % of control where 0% means no effect; nearly all actives have a fitted effect of over 60% in size
#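 Genotoxic stress is detected as increased luminescence from luciferase-tagged ELG1 in HEK293T cells, measured with ONE-Glo after a 16 hr treatment at 37 °C.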
# FLuc counter: qHTS profiling assay for firefly luciferase inhibitor/activator using purifed enzyme and Km concentrations of substrates (counterscreen for miR-21 project); AID 588342, 2011; Luciferin 4-monooxygenase (Photinus pyralis), P08659; Potency, µM (doses to about 57.5 µM), for inactives: at the highest dose activity change, negative = inhibition, actives largely listed as inhibitors; purified FLuc, Km substrates, luminescence inhibition; hit rate 6.9% among 360,000;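 further: plate controls were vehicle for no effect and reference inhibitor for full effect; nearly all actives have a fitted effect of over 55% in size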
# Target sequence (P08659 whole entry, looked up): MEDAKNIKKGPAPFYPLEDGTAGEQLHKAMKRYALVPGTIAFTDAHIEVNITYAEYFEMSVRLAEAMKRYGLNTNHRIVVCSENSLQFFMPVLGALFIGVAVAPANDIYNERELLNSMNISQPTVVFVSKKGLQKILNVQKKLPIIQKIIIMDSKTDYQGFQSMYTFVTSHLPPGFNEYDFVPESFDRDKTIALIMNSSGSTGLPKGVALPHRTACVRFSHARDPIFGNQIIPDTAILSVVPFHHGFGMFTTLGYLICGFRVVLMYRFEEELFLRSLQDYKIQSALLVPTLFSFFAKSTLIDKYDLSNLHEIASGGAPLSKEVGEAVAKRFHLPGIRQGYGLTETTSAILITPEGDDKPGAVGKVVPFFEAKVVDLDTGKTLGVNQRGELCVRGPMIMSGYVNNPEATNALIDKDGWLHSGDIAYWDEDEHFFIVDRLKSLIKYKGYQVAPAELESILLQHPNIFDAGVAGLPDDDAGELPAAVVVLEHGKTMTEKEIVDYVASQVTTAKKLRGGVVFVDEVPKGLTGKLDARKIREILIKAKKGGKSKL
#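 Purified P. pyralis luciferase, 10 nM final, with Km-level 10 uM D-luciferin and 10 uM ATP in 50 mM Tris acetate pH 7.5, 10 mM Mg acetate, 0.01% Tween-20, 0.05% BSA; 6-point qHTS titration about 60 µM downward; luminescence read.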
# SMN2 splice up: qHTS Assay for Enhancers of SMN2 Splice Variant Expression; HEK293 SMN2-luciferase splicing reporter, luminescence, 30-36 h; Potency, µM (top dose mostly 46.1 µM), for inactives: top-dose activity change, positive = activation, hits mostly activators; hit rate 2.8% among 210,000; AID 1458, 2008; further: % of control where 0% means no effect; nearly all actives have a fitted effect of over 55% in size
#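 qHTS luciferase splicing reporter: luminescence rises when SMN2 exon 7 is included in transfected HEK293 cells. Compound exposure lasted 30-36 h at 37C, with 4.5 mM final sodium butyrate as control, followed by a ONE-Glo read.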
# * marks the source's active call; other numbers are inactive results; u = inconclusive; x = no result given; [ ] = another dose, or the depositor's remark. Sampled rows, rich in hits. Any-hit rate of the full collection: about 7.3%. The call rests on the fitted dose curve; in most records, active means well fitted curve in the direction sought with a large enough effect; inconclusive means small, poorly fitted or top-dose-only effect, or another doubt; inactive means no such curve, though single readings can be large; an effect the other way counts as inactive or inconclusive. Potency means the concentration at half of the fitted maximal effect.
SMILES,Rab9 promoter act,KinaseGlo FLuc,NPC1 promoter act,ELG1 genotoxic,FLuc counter,SMN2 splice up
COc1ccc(C)cc1N(C)C(=O)CCc1nc(-c2ccccc2F)no1,x,x,x,x,-11%,-10%
CCCn1c(N)c(N2CCCCC2)c(=O)n(CC(=O)Nc2ccc(OC(F)(F)F)cc2)c1=O,0%,-2%,0%,0%,-1%,19%
O=C(Nc1ccc(S(=O)(=O)N2CCOCC2)cc1)C1COc2ccccc2O1 (centres undefined),0%,2%,5%,5%,-1%,5%
COc1cccc(OC)c1C(=O)O/N=C(\N)c1ccncc1,-19%,x,-7%,0%,1%,x
S=C(Nc1ccc(Nc2ccccc2)cc1)Nc1ccccn1,-6%,-3%,-12%,u,u,-68%
Cc1cc(C)n2nc(CNS(=O)(=O)c3cccc(Cl)c3)nc2n1,x,x,x,x,-4%,3%
CC(=O)Nc1cccc(Oc2nc(-c3ccccn3)nc3ccccc23)c1,-1%,x,-6%,-15%,15µM*,x
CCOc1ccc(NC(=O)c2ccc(NC(=O)c3ccccc3Br)cc2)cc1,-1%,x,-1%,u,-15%,x
Brc1ccc(-c2nnc(-c3ccco3)o2)cc1,4µM*,-7%,3.2µM*,u,8.5µM*,x
COc1cccc(NC(=O)COC(=O)c2c(C)nn(-c3ccccc3)c2C)c1,1%,x,-1%,-3%,21µM*,x
Cc1cc(/C=C2\SC(=S)NC2=O)c(C)n1-c1ccc(O)cc1,1.8µM*,x,1.8µM*,u,0.85µM*,x
Cn1c(SCC(=O)c2ccccc2)nnc1-c1ccncc1,-4%,-2%,1%,3%,-1%,3%
C/C(=N\NC(=O)c1cc(-c2ccc(C)s2)nc2ccccc12)c1cccnc1,u,x,u,13%,0.95µM*,x
CCOC(=O)c1c(NC(=O)c2c(Br)cnn2CC)sc(C)c1C,-8%,4%,-4%,-1%,7%,-19%
Cc1cc(Br)cc(C)c1NC(=O)c1cnc2ccccn2c1=O,x,x,x,x,-2%,-8%
COC(=O)c1noc(-c2ccc(C)cc2)n1,-5%,-4%,-1%,2%,11µM*,14%
Cc1nc2cc(NC(=O)Nc3ccccc3Cl)ccc2n1C,0.89µM*,u,0.089µM*,0.92µM*,0.38µM*,x
Nc1c(C(=O)Nc2ccccc2Cl)nnn1-c1ccc2c(c1)OCCO2,1.1µM*,x,0.79µM*,u,1.1µM*,x
CC/C(O)=C1\C(=O)CCCC1=NCCc1nc2ccccc2[nH]1,11%,0%,1%,-1%,-3%,-23%
O=C(Cc1csc(NC(=O)Nc2ccc(Cl)cc2)n1)NCc1ccccn1,u,x,u,1%,1.1µM*,x
Cc1ccc(-c2nnc(Nc3ccc(C(=O)N(C)C)cc3)c3ccccc23)cc1S(=O)(=O)NC(C)(C)CO,15%,x,5%,3%,21µM*,x
CCCc1ccc(-c2ccc(C(=O)Oc3ccc(Br)cc3)cc2)nc1,x,x,x,x,-4%,4%
Cc1ccc(C(=O)COC(=O)c2cc(=O)[nH]c3ccccc23)cc1,3%,-3%,6%,u,u,u
CCN(CC)c1ccc(/C=C/c2cc(-c3ccccc3)c3ccccc3n2)cc1,-4%,x,-7%,-1%,u,x
Cn1c(SCC(=O)N2CCCC2=O)nnc1-c1ccccc1F,-6%,2%,-4%,-2%,-23%,14%
SMILES,Rab9 promoter act,KinaseGlo FLuc,NPC1 promoter act,ELG1 genotoxic,FLuc counter,SMN2 splice up
Cc1ccc(NC(=O)c2ccccc2)cc1C,6%,x,13%,8%,15µM*,x
Cc1cccc(/C=N/NC(=O)c2ccc(F)cc2)n1,27%,x,22%,17%,12µM*,x
O=[N+]([O-])c1ccc(/C=N/Nc2ccccn2)cc1,u,x,u,9%,-18%,x
CCOc1cccc2cc(-c3csc(NC(=O)CCC(=O)NCCN4CCCCC4C)n3)c(=O)oc12 (centres undefined),u,-11%,u,u,11µM*,3.2µM*
CC(=O)Nc1ccc(SCC(=O)Nc2ccccc2-c2ccccc2)cc1,-2%,-1%,4%,0%,-2%,-29%
O=C1OCCC1Sc1nnc(-c2ccccc2Br)n1Cc1ccccc1 (centres undefined),-4%,-1%,1%,0%,3%,u
N#C/C(=C\c1ccc(-c2nc3ccccc3s2)o1)C(N)=O,u,x,3.2µM*,18%,2.7µM*,x
Cc1occc1C(=O)N/N=C/C=C/c1ccccc1,3.5µM*,-14%,3.5µM*,u,u,13µM*
COc1ccc(C2C(=O)c3ccccc3C2=O)c(OC)c1,-3%,4%,2%,1%,-1%,-4%
COc1cccc(C(=O)Nc2nnc(SCC(=O)Nc3ccc(NC(C)=O)cc3)s2)c1,3.5µM*,x,2.8µM*,u,0.48µM*,x
CC(C)C(NC(=O)C1CCCCC1)C(=O)NC1CCN(Cc2ccccc2)CC1 (centres undefined),4%,-2%,4%,0%,5%,0%
Cc1ccccc1C(=O)c1cccn1CC(=O)NCc1ccccc1Cl,u,x,19%,u,u,x
COc1ccc(OCC(=O)Nc2nonc2NC(=O)COc2ccc(OC)cc2)cc1,2%,1%,1%,2%,1.9µM*,14%
COc1cccc(C(=O)N/N=C/c2ccc(OC3CSC3)cc2)c1,10%,-8%,-4%,u,15µM*,-39%
COc1ccc2nc(NNC(=O)c3cc(=O)c4ccccc4o3)sc2c1,20%,x,16%,6%,2.7µM*,x
CC(NC(=O)c1ccc(Nc2nc3ccccc3n3nnnc23)cc1)c1ccccc1 (centres undefined),x,x,x,x,-2%,18%
CCOc1ccccc1C(=O)N(Cc1ccc(N(C)C)cc1)Cc1ccco1,x,x,x,x,-19%,-3%
CC1CCc2sc(C(=O)NCC3CCCO3)cc2C1 (centres undefined),4µM*,x,2.8µM*,u,11µM*,x
O=C(NCCC1=CCCCC1)c1ccc(Br)o1,25%,0%,26%,16µM*,u,29%
CCOC(=O)C1(Cc2cccc(OC)c2)CCCN(C(=O)c2cc(C)on2)C1 (centres undefined),3.2µM*,x,u,u,12µM*,x
Cc1ccc(NC(=O)n2ncc3c(C)cccc32)cc1F,0.79µM*,x,u,u,1.5µM*,x
CC1(C)Cc2nc3sc4c(N(CCO)CCO)ncnc4c3cc2CO1,11%,-4%,6%,u,u,19%
Cc1cc2cc(OCc3ccccc3)ccc2n1C,3.2µM*,x,2µM*,u,5.4µM*,x
COC(=O)c1cnn(-c2cc(Oc3ccccc3)ncn2)c1N,2.5µM*,x,u,u,u,x

# Bioassay records deposited in PubChem BioAssay by National Center for Advancing Translational Sciences (NCATS).
